This is an account of results in PubChem BioAssay AID602393 (Broad Institute, 2012).

Out of some 350,000 compounds screened, about 7,000 (2%) were called active. The entries come from a sample that favours actives as a whole. A number with no mark means an inactive call. No stated cut-off is given here; in the data, active means activation above about 40%; inconclusive means no clear call, values can overlap the other calls; inactive means below that.

This assay can be described thus: raisers of Bmi1 knock-in reporter signal – mouse ES cells, Bmi1 luciferase knock-in, single point, esBAF inhibitor project, primary screen (AID 602393).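 Further: 0% = median of the plate's neutral control wells and 100% = double that signal; a rise in the Bmi1 reporter signal indicates esBAF inhibition.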 Conditions: 24 h, at 12.5 µM, hits give high values, 100% = twice the neutral-well signal.
On to `C[C@@H]1CN([C@@H](C)CO)S(=O)(=O)c2ccc(-c3cccnc3)cc2O[C@H]1CN(C)CC1CCOCC1`, for which the reporter increase is 2.46%. The figure for `Cc1cccc(NC(=S)NC(=O)c2ccc(Br)o2)c1` is 52.3% (active); for `COC(=O)c1ccc(CSc2nc3cc(Cl)ccc3o2)cc1` it is -4.19%; for `Cn1c(CNc2nc(-c3ccccc3)cs2)nnc1SCC(=O)c1ccccc1` it is 6.92%. Then `CCCNC(=O)C[C@H]1CC[C@H]2[C@@H](COc3ccc(NC(=O)Nc4c(C)noc4C)cc3C(=O)N2C)O1`, with -1.98%; and `COc1ccc(NC(=O)N(C)C[C@@H]2Oc3ccc(NC(=O)CCN4CCOCC4)cc3C(=O)N([C@@H](C)CO)C[C@H]2C)cc1`, with 2.67%. With `COC(=O)CSc1nc(C)c2ccc(OC)cc2n1`, the reporter increase is -3.51%. Then `C[C@@H]1CCCCO[C@H](CN(C)C(=O)CCCN(C)C)[C@H](C)CN([C@@H](C)CO)C(=O)c2cc(NS(=O)(=O)c3ccc(Cl)cc3)ccc2O1`, with 2.25%; and `C[C@@H]1CCCCO[C@@H](CN(C)S(=O)(=O)c2ccc(F)cc2)[C@@H](C)CN([C@@H](C)CO)C(=O)c2cc(NC(=O)Nc3ccc(F)cc3)ccc2O1`, with 3.89%. For the compound `C[C@@H]1CCCCO[C@H](CN(C)Cc2ccc(Cl)c(Cl)c2)[C@H](C)CN([C@@H](C)CO)C(=O)c2cc(NC(=O)C3CCCCC3)ccc2O1`, the reporter increase is 1.62%. For `Cn1cnc(S(=O)(=O)N2C[C@H](O)COC[C@@H]3O[C@H](CC(=O)NC4Cc5ccccc5C4)CC[C@H]32)c1`, the reporter increase is 1.23%. Then `C[C@H]1CCCCO[C@H](CN(C)C(=O)Nc2ccccc2)[C@@H](C)CN([C@@H](C)CO)C(=O)c2cc(NC(=O)Nc3ccc4c(c3)OCO4)ccc2O1`, with 27%. Then `O=C(NC1CCCC1)c1cc(-c2ccccc2)on1`, with 18.8%. `COc1ccccc1C(=O)NC(=S)Nc1ccc(N2CCOCC2)cc1`: the reporter increase was 25.5%. For the compound `O=C(COc1ccccc1Cl)N1CCCCCCC1`, the reporter increase is 5.02%. The figure for `O=C(NC1CCCCC1)N[C@H]1CC[C@H](CCNS(=O)(=O)c2ccc(F)cc2)O[C@H]1CO` is 12.9%; for `CCNC(=O)[C@@H]1[C@@H](CO)[C@@H]2Cn3c(ccc(-c4ccncc4)c3=O)[C@@H]2N1Cc1cc(F)ccc1F` it is -2.84%.

For `O=C(CN1CCCCCC1)Nc1ccc(Br)cc1Br`, the reporter increase was 56.9% (active). In the case of `CN1C(=O)c2cc(NC(=O)c3cscn3)ccc2OC[C@H]2O[C@@H](CC(=O)NCC3CC3)CC[C@H]21`, the reporter increase was 1.7%. For `C[C@H](CO)N1C[C@H](C)[C@H](CN(C)C(=O)c2cnccn2)Oc2cc(C3=CCCC3)ccc2S1(=O)=O`, the reporter increase was 4.52%. Then `O=C(c1ccc(Cl)cc1)c1cnc(Nc2ccccc2)s1`, with 70% (active). Take `C[C@@H]1CCCCO[C@H](CN(C)C(=O)CCCN(C)C)[C@H](C)CN([C@H](C)CO)C(=O)c2cc(NC(=O)CCC(F)(F)F)ccc2O1`: the reporter increase is -8.36%. `C=CCc1c(C)nc2cc(-c3ccccc3)[nH]n2c1=O`: the reporter increase was 34.3%. In the case of `CCC(=O)N1[C@H](C(=O)NCc2ccc(F)cc2)[C@@H](CO)[C@@H]2Cn3c(ccc(C4=CCCCC4)c3=O)[C@@H]21`, the reporter increase is -5.62%. In the case of `Cc1c(C(=O)OCC(=O)N2CCCC2=O)oc2ccccc12`, the reporter increase was 18.9%.

For `CO[C@H]1CN(C)C(=O)c2ccc(NS(=O)(=O)c3cn(C)cn3)cc2OC[C@@H](C)N(C)C[C@@H]1C`, the reporter increase is -7.11%. On to `Cc1ccc(O)c(NC(=O)c2cc(-c3ccco3)on2)c1`, for which the reporter increase was 69.9% (active).

In the case of `O=C(NC1=NCCS1)c1ccc(Cl)s1`, the reporter increase is 56.6% (active).

Regarding `CCC(=O)Nc1ccc2c(c1)OC[C@@H](C)N(CC1CC1)C[C@H](C)[C@H](OC)CN(C)C2=O`, the reporter increase is 2.9%.

Turning to `C=C(C)CSc1nc(N)c2c3c(sc2n1)CCC3`, the reporter increase is 75.4% (active).

In the case of `Cc1noc(C)c1S(=O)(=O)N(C)C[C@H]1OCCCC[C@@H](C)Oc2ccc(NC(=O)c3ccccc3)cc2C(=O)N([C@@H](C)CO)C[C@H]1C`, the reporter increase is 5.48%. `C=CCNC(=O)c1ccc2c3n(nc2c1)-c1ccc(C)cc1CO3`: the reporter increase is 56.5% (active). Then `C[C@@H]1CCCCO[C@@H](CN(C)Cc2ccncc2)[C@@H](C)CN([C@@H](C)CO)C(=O)c2cc(N(C)C)ccc2O1`, with 1.32%; and `COCC(=O)NC[C@@H]1[C@@H](c2ccc(C3=CCCC3)cc2)[C@@H](CO)N1C(C)=O`, with 2.64%. In the case of `CC(OC(=O)c1c(F)cccc1F)C(=O)NCCC1=CCCCC1` (stereo not given), the reporter increase is -1.99%. On to `COC(=O)COc1cccc2c(=O)n(CC(=O)NCCc3ccc(OC)c(OC)c3)ccc12`, for which the reporter increase was 8.15%. Then `CCCOC1CCCN(C(=O)c2cc(COc3cncc(Cl)c3)on2)C1` (stereo not given), with 66.1% (active); and `O=C(CC1CC1)N1CC[C@@H]2[C@@H](CO)Nc3ccc(-c4ccccc4)cc3[C@@H]21`, with -5.1%. Then `COc1cccc(CNc2nc3nc4c(c(=O)n3[nH]2)CCC4)c1`, with -1.38%; and `CCOC(=O)C1(Cc2ccccc2C)CCCN(C(=O)CN2C(=O)CSC2=O)C1` (stereo not given), with 15.7%; and `CCS(=O)(=O)n1nc(-c2ccccc2)nc1SCc1ccccc1`, with 45.9% (active).

As for `C[C@H]1CCCCO[C@@H](CN(C)Cc2ccncc2)[C@@H](C)CN([C@@H](C)CO)C(=O)c2cc(NC(=O)Nc3ccc(F)cc3)ccc2O1`, the reporter increase is -1.97%. As to `CCOc1cc(/C=C2\SC(N3CCCCC3)=NC2=O)ccc1O`, the reporter increase was 30.3%.

Consider `Cn1cccc1C(=O)N1CCc2ccccc2C1`, for which the reporter increase was 28.8%. On to `CCc1cc2c(=O)c(-c3ccon3)c(N)oc2cc1OC`, for which the reporter increase is 50.4% (active). Then `C[C@H]1CN([C@@H](C)CO)S(=O)(=O)c2ccc(-c3cncnc3)cc2O[C@H]1CN(C)Cc1ccncc1`, with 0.176%; and `CC(Sc1ncnc2c1cnn2-c1ccccc1)C(=O)Nc1ccc(N2CCOCC2)cc1` (stereo not given), with 13.9%.

With `Brc1ccc2nc(-c3ccccc3)c(Cc3ccccc3)n2c1`, the reporter increase is 18%.

Turning to `Cc1ccc(C)c(NC(=O)c2ccc(OC(=O)c3ccco3)cc2)c1`, the reporter increase was 5.84%. As to `COc1cc(-c2nnc(NC(=O)C3=COCCO3)o2)cc(OC)c1OC`, the reporter increase is -0.666%.
